Source: PubChem
Hits are enriched below; roughly 1.2% of the tested compounds scored in any of these assays.
GALR2 blocker: antagonists of human galanin receptor 2 (GALR2). GALR2-expressing cells, antagonist mode. AID 828. inhibition, % at 4 µM. 140,000 compounds, 0.39% hits. O43603;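 also: cells stimulated with galanin 1-16 at roughly its EC80; 0% = agonist challenge control and 100% = basal control without agonist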
Target sequence (O43603 whole entry, looked up): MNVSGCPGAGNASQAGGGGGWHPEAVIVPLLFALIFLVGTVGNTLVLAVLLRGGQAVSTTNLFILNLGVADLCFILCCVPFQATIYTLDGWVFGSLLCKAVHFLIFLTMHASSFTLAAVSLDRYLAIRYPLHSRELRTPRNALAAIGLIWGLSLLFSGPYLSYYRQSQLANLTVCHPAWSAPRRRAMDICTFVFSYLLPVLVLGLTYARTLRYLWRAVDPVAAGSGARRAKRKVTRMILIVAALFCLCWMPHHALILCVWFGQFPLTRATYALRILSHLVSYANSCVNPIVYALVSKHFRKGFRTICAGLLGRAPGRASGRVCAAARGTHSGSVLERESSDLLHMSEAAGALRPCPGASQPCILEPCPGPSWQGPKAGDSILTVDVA
GALR2 ag: agonists of human galanin receptor 2 (GALR2) | O43603 | GALR2-expressing cells, agonist activation read-out | activation, % (concentration not given with the values) | 140,000 compounds, 0.48% hits | AID 803; in the data active = activation above about 5%, passing the limit was not always enough;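 also: 0% = vehicle buffer wells and 100% = reference agonist at full effect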
S1P2 agonist: activates the human S1P2 receptor | O95136 | S1P2-expressing cell line, agonist reporter read-out | 97,000 compounds, 0.46% hits | activation, % at 4.5 µM; in the data active = activation above about 16%;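 also: 0% = vehicle low control and 100% = maximal reference agonist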
S1P2 blocker: blocks the human S1P2 receptor | 97,000 compounds, 0.21% hits | cell-based S1P2 antagonist assay, inhibition at 5 uM | O95136 | inhibition, % at 5 µM; in the data active = inhibition above about 45%;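 also: CRE beta-lactamase reporter cells expressing human S1P2 stimulated with S1P; 0% = agonist at EC80 alone and 100% = agonist plus reference antagonist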
GALR2 blk conf: confirmation of human galanin receptor 2 (GALR2) antagonists; shares compounds with GALR2 blocker; GALR2-expressing cells, antagonist mode, inhibition; inhibition, % at 4 µM; AID 866; 480 compounds, 60% hits;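 also: cells stimulated with galanin at about its EC80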
BLA inhib ctr: counter-screen for GALR2 antagonists: beta-lactamase reporter inhibitors. AID 867. 480 compounds, 36% hits. CHO NFAT-BLA reporter, beta-lactamase FRET, thapsigargin-stimulated. shares compounds with GALR2 blocker. inhibition, % at 4.2 µM;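 active = inhibition above the mean inhibition across tested compounds plus 3 SD, cut at about 27% in these data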;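 also: 0% = 500 nM thapsigargin stimulated wells and 100% = unstimulated BSA only wells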
An asterisk follows results filed as active; nt = no result given. Rule as the data show it, unless noted: active = inhibition above about 27%; inactive = the rest.

SMILES	GALR2 blocker	GALR2 ag	S1P2 agonist	S1P2 blocker	GALR2 blk conf	BLA inhib ctr
CC(=O)Nc1ccccc1OCC(=O)c1cc(C)n(Cc2cccs2)c1C	39*	-1	nt	nt	51*	24
CCOC(=O)c1ccc(NC(=O)Cn2nnc(-c3ccccc3)n2)cc1	0	0	-7	-14	nt	nt
Clc1cccc(Cl)c1/C=C/c1nc2ccccc2[nH]1	27*	-1	-4	-5	29*	12
O=c1c(Cl)c(Cl)cnn1Cc1ccccc1Cl	63*	2	nt	nt	64*	61*
Cc1nc2cc(-c3ccccc3)nn2c(C)c1CCC(=O)NC(C)c1ccc2c(c1)OCCO2 (stereo unspecified)	7	0	nt	nt	nt	nt
O=C(CCCn1c(=S)[nH]c2cc3c(cc2c1=O)OCO3)N1CCc2ccccc2C1	28*	-4	-2	2	7	5
COc1cc2nc(SCc3ccc(Cl)cc3Cl)n(Cc3cccs3)c(=N)c2cc1OC	-12	-2	-6	16	nt	nt
O=[N+]([O-])c1ccc2c(c1)C=C1CCCCC1(N1CCCC1)O2 (stereo unspecified)	2	-2	nt	nt	nt	nt
O=C(N/N=C/C(Br)=C\c1ccccc1)c1n[nH]c2c1CCC2	33*	3	-2	-8	38*	61*
Cn1c(SCC(=O)Nc2ccc3cn[nH]c3c2)nnc1-c1cccs1	30*	-2	-6	10	18	14
Cc1nc2nc3c(cn2n1)C(=O)CCC3	5	-1	-2	4	nt	nt
COc1ccc(CC(=O)Nc2ccc(-c3cn4ccc(C)cc4n3)cc2)cc1	-1	1	2	-5	nt	nt
COc1ccc(O)c(/C=N/NC(=S)Nc2cccc(S(=O)(=O)N(C)C)c2)c1	35*	-1	nt	nt	21	13
CCOC(=O)N1CCN(S(=O)(=O)c2c(C)cc(C)cc2C)CC1	-8	-1	1	17	nt	nt
Cc1ccc(/C(C#N)=C\c2ccc(N3CCOCC3)o2)cc1	44*	-2	-7	51*	15	22
COc1cc(CSc2nnnn2-c2ccc(C)cc2)cc(OC)c1OC	43*	-1	nt	nt	41*	14
CCc1ccc2[nH]c(=O)c(CN(CCN(C)C)C(=O)Nc3ccccc3)cc2c1	27*	-2	0	9	4	2
Cc1cc(C)c2nc(Cl)c(CN(Cc3ccco3)C(=O)Nc3ccccc3C)cc2c1	-8	1	-3	0	nt	nt
COc1cc(/C=c2/sc3nc(-c4ccccc4)c(-c4ccccc4)n3c2=O)cc(OC)c1OC	-2	0	nt	nt	nt	nt
C=CCn1c(SCC(=O)Nc2cc(C)on2)nc2sc(CC)cc2c1=O	-1	0	-2	-20	nt	nt
COc1ccc(S(=O)(=O)Nc2ccccc2-c2nnn(CC(=O)Nc3ccccc3OC)n2)cc1	28*	-1	nt	nt	23	11
COc1cc2c(cc1OC)C(COc1ccc(F)cc1)N(C(=O)c1ccco1)CC2 (stereo unspecified)	13	1	0	-22	nt	nt
CCCCNC(=O)COC(=O)c1c2c(nc3ccccc13)/C(=C/c1cccs1)CC2	27*	8.0*	nt	nt	41*	51*
O=c1c(Cl)c(N/N=C/c2ccc(Cl)cc2)cnn1-c1ccccc1	-5	2	nt	nt	nt	nt
N#CC(C#N)=C1C=CC=CN1/C(=C\c1ccco1)C(=O)c1ccc(Cl)cc1	68*	-1	nt	nt	60*	71*
SMILES	GALR2 blocker	GALR2 ag	S1P2 agonist	S1P2 blocker	GALR2 blk conf	BLA inhib ctr
CC(C)OCCCNc1ncnc2c1[nH]c1ccccc12	39*	-4	-14	37	37*	13
C1=C(CCNc2ncnc3c2[nH]c2ccccc23)CCCC1	48*	0	nt	nt	61*	14
Cc1cc(N/N=C/c2ccc(O)c(C)c2O)nc(-c2ccccc2O)n1	31*	-2	nt	nt	33*	12
O=C(N/N=C/c1cn(-c2ccccc2)nc1-c1cccs1)c1ccccc1F	14	-1	nt	nt	nt	nt
CC(C)n1c(O)c(N=Nc2ccc(Cl)nn2)c2ccccc21	-2	-2	nt	nt	nt	nt
CC1=C/C(=N\OS(=O)(=O)c2ccccc2)C(C)=CC1=O	63*	-3	-4	98*	74*	36*
Cc1ccc(-c2csc(NC(=O)C3=NN(c4ccccc4)C(=O)CC3)n2)cc1	28*	-1	nt	nt	20	5
O=C1CCN2C=Nc3cccc4ccc1c2c34	29*	0	-5	3	20	21
CCc1ccccc1NC(=S)N1CCN(c2ccccn2)CC1	28*	-3	nt	nt	12	-3
CC1(C)CC(=O)C=C(NC2=CC3OC(c4ccccc4)OCC3OC2=O)C1 (stereo unspecified)	69*	-1	nt	nt	76*	65*
O=C(CSc1nnc(SCc2ccccc2)s1)NNC(=S)Nc1ccccc1	4	0	nt	nt	nt	nt
Cc1ccc2[nH]c(=O)c(CN(Cc3cccnc3)C(=O)c3ccncc3)cc2c1	2	0	-4	-16	nt	nt
CCSc1nc2c(sc3ccccc32)c(=O)n1C(C)C	1	-1	-5	-10	nt	nt
O=C1c2cccc3c([N+](=O)[O-])ccc(c23)C(=O)N1c1ccccn1	34*	2	-8	67*	49*	44*
Cc1nn(C)c(C)c1N1C(=O)c2cccc3c(N)ccc(c23)C1=O	32*	-1	nt	nt	20	25
COC(=O)c1c(NC(NC(=O)C(C)C)C(Cl)(Cl)Cl)sc2c1CCCC2 (stereo unspecified)	-13	-2	nt	nt	nt	nt
Cc1c(C(=O)Nc2ccc3c(c2)OCCO3)sc2nc(-c3ccccc3)cn12	9	1	-4	32	nt	nt
COc1cccc(CN2C(=O)c3cccc(N)c3C2=O)c1	31*	2	nt	nt	8	12
Cc1cccnc1NC(=O)Cn1nc(-c2ccccc2)oc1=S	20	-1	nt	nt	nt	nt
Cc1cc(C)n2nc(SCC(=O)c3ccccc3)nc2n1	0	-2	-3	-18	nt	nt
COc1ccc(-n2c(O)c(/C=N/n3cnnc3)c3ccccc3c2=O)cc1	6	0	-3	17	nt	nt
COc1ccc(N2CCN(CC(=O)Nc3cccc(S(=O)(=O)N4CCOCC4)c3)CC2)cc1	12	-1	nt	nt	nt	nt
Cc1nc2cc3nc(C)sc3cc2s1	2	0	nt	nt	nt	nt
Cc1ccc2[nH]c3c(N4CCc5ccccc5C4)ncnc3c2c1	54*	-1	-9	83*	52*	16
COc1ccccc1NC(=O)Cc1nn(C)c(=O)c2ccccc12	35*	-2	-4	29	40*	14
SMILES	GALR2 blocker	GALR2 ag	S1P2 agonist	S1P2 blocker	GALR2 blk conf	BLA inhib ctr
CC(C)(C)SCCNC(=O)c1ccc(Cl)c([N+](=O)[O-])c1	0	-1	nt	nt	nt	nt
Cc1ccc(NC(=O)CN2C(=O)NC3(CCc4ccccc43)C2=O)cc1Cl (stereo unspecified)	28*	-4	-6	16	4	-1
Brc1ccc(C2=Nn3c(nnc3-c3ccncc3)SC2)cc1	-2	0	-6	-6	nt	nt
c1ccc2c(c1)OCC(CNc1ncnc3sccc13)O2 (stereo unspecified)	42*	0	nt	nt	54*	11
N#Cc1cc2c(nc1SCc1nc3ccccc3[nH]1)CCC2	28*	0	0	14	30*	16
O=C(Oc1cccc(Nc2ncnc3ccccc23)c1)c1ccccc1Cl	3	-2	-5	5	nt	nt
